Assay [1] relates to Plasmodium falciparum Sir2 (PF13_0152, Sir2A). The assay can be described thus: pfSir2 binders on small-molecule microarrays, primary screen, biochemical, small-molecule microarray, 635 nm fluorescence (AID 1098).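 Further: score merges spot fluorescence intensity with its signal-to-noise ratio.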 To be noted: small-molecule microarray binding, fluorescence 635 nm; higher = more signal.
Assay [2] in a line: small-molecule microarray binders of probe aDKK1, primary screen, biochemical, biotinylated probe, 635/667 nm fluorescence (AID 1099).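 Further: score merges 667nm spot fluorescence with signal to noise across triplicate slides; reference of the scale not given here.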 To be noted: higher = more signal.
The nature of assay [3]: small-molecule microarray binders of probe aCHRDL2, primary screen, biochemical, biotinylated probe, 635/667 nm fluorescence (AID 1100). To be noted: higher = more signal.
A short description of assay [4]: splicing luciferase reporter signal modulators, primary screen, spliceosome inhibition project, cell-based, HEK293, splice +/- reporter (AID 1101).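 Further: HEK293 cells carrying a splicing-competent luciferase reporter gene; test concentration not given here.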 Particulars: luminescence, 24 h, higher = more signal, called active from +8 up or from −8 down. A general note: Reporter assays use an easily measured gene product as a stand-in for the process of interest.
Assay [5] addresses Fibroblast growth factor 10 (Homo sapiens) (UniProt O15520). The assay can be described thus: FGF10 binders on small-molecule microarrays, primary screen, biochemical, small-molecule microarray, 635 nm fluorescence (AID 1102). To be noted: FGF10 binding, fluorescence 635 nm, higher = more signal.
For assay [6], the system named is glycogen synthase kinase-3 (GSK3A per assay name; protocol says GSK3B). The assay can be described thus: GSK3 binders on small-molecule microarrays, primary screen, biochemical, small-molecule microarray, 635 nm fluorescence, GSK3A (AID 1103). Further: the record names both GSK3A and GSK3B. To be noted: small-molecule microarray binding, fluorescence 635 nm; higher = more signal.
The target in assay [7] is Epidermal growth factor receptor (Homo sapiens) (UniProt P00533). Description: EGFR binders on small-molecule microarrays, primary screen, biochemical, small-molecule microarray, 635 nm fluorescence (AID 1104).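 Further: score merges 667 nm emission intensity with spot signal to noise over triplicate slides.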 Particulars: EGFR binding, higher = more signal.
The target of assay [8] is Follistatin-related protein 3 (Homo sapiens) (UniProt O95633). The assay can be described thus: FSTL3 binders on small-molecule microarrays, primary screen, biochemical, small-molecule microarray, 635 nm fluorescence (AID 1105).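 Further: score merges emission near 667 nm and signal to noise per printed spot across three slides.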 To be noted: FSTL3 binding, higher = more signal.
In assay [9] the target is Dickkopf-related protein 1 (Homo sapiens) (UniProt O94907). Description: DKK1 binders on small-molecule microarrays, primary screen, biochemical, small-molecule microarray, 635 nm fluorescence scan (AID 1106).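 Further: score merges emission near 667 nm with signal to noise over three replicate slides.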 Particulars: DKK1 binding, higher = more signal.
For assay [10], the system named is Inhibin beta A chain (activin A). The assay can be described thus: INHBA (activin A) binders on microarrays, primary screen, biochemical, small-molecule microarray, 635 nm fluorescence scan (AID 1107).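 Further: mouse activin A protein probed at 4.33 µg/mL on printed slides; score merges bound-protein fluorescence near 667 nm with spot signal-to-noise.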 To be noted: small-molecule microarray binding, higher = more signal.

Data on 14 compounds can be found in PubChem BioAssay.

Active and inactive are the calls of the source.

Sequence of Dickkopf-related protein 1 (Homo sapiens) (O94907 whole entry, looked up): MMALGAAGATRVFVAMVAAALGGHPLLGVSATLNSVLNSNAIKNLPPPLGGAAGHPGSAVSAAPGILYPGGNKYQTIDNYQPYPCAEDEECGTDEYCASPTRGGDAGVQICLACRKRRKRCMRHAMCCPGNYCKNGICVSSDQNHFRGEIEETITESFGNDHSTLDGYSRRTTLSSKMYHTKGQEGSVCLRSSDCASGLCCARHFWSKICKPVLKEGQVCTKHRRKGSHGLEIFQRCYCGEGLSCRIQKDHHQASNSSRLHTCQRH
Sequence of Fibroblast growth factor 10 (Homo sapiens) (O15520 whole entry, looked up): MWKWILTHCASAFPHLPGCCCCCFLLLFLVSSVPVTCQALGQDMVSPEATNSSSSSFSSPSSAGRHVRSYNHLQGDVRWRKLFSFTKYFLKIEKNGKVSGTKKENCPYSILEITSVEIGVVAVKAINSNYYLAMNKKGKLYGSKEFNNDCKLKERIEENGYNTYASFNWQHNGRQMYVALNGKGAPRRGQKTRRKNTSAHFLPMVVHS
Sequence of Epidermal growth factor receptor (Homo sapiens) (P00533 whole entry, looked up): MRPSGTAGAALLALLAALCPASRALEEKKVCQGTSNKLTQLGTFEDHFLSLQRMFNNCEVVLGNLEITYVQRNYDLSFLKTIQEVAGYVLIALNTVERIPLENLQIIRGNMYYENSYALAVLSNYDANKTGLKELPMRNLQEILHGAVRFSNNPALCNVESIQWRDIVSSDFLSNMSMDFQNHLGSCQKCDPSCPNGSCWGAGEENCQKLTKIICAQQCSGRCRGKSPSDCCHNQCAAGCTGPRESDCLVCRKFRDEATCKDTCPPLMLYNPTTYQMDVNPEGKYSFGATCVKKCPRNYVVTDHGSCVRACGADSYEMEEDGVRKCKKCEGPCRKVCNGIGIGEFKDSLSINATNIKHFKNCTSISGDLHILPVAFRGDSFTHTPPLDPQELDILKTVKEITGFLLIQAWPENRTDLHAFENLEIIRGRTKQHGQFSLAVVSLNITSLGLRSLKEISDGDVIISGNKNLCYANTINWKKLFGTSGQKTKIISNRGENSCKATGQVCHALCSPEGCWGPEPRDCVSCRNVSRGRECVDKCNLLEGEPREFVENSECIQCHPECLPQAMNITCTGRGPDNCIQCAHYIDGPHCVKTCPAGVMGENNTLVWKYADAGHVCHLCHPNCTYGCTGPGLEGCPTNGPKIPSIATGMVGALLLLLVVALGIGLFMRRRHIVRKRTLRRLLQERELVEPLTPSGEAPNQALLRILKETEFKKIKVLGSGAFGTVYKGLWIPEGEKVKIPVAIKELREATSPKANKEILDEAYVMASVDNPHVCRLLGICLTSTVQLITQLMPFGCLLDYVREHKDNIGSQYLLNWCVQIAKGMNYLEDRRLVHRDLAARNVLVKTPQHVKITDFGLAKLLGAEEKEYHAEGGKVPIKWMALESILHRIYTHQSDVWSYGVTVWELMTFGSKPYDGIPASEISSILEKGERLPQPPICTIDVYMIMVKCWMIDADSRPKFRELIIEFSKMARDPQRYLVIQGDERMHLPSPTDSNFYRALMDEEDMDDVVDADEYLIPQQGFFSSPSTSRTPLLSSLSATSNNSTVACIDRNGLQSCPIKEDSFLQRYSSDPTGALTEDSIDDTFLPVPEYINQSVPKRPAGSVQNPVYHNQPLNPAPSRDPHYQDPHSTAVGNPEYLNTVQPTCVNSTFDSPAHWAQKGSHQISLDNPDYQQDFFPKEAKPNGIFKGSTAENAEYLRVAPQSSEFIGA
Sequence of Follistatin-related protein 3 (Homo sapiens) (O95633 whole entry, looked up): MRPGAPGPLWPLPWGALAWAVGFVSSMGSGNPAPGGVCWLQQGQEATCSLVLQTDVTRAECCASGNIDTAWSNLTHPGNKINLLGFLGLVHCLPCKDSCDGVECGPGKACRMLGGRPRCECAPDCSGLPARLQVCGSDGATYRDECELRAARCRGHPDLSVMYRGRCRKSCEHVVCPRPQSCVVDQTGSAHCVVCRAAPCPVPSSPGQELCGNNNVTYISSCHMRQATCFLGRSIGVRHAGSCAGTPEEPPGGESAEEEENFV

On to `CC1CC/C=C\[C@H]2OC34C=CCN(Cn5nnc6ccccc65)C(=O)[C@H]3N(C(CO)C(C)C)C(=O)[C@@H]4C2C(=O)O1` (stereo not given in full), for which the composite z-score in assay [1] was 0.868; in assay [2], -0.165; in assay [3] it was 0.547; in assay [5], -0.103; in assay [6], -0.108; in assay [7], -0.675. Further, the composite z-score in assay [8] is -0.551; in assay [9], -0.877; in assay [10], 0.459. Moreover, in assay [4], the z-score was 0.209 (inactive).

On to `[N-]=[N+]=Nc1ccccc1C[C@@]1(C(=O)NCCN2CCOCC2)N=C(c2ccc(OCCCO)cc2)O[C@@H]1c1ccccc1`, for which the composite z-score in assay [1] came to 1.57; in assay [2], 0.532; in [3], 0.915; in assay [5], 1.35; in [6], 1.29; in [7] it was 0.245. Moreover, the composite z-score in assay [8] is 1.21; in assay [9], 0.461; in assay [10], 0.847. Besides, the z-score in [4] was -0.724 (inactive).

With `N#Cc1ccc(NN2C(C(O)c3c(F)cccc3Cl)C=CC3C(=O)N(c4ccccc4)C(=O)C32)cc1` (stereo not given), the composite z-score in [1] is 1.08; in assay [2] it was 1.42; in assay [3], 1.19; in assay [5], 0.922; in [6], 0.943; in assay [7] it was 0.143. Besides, the composite z-score in assay [8] was 1.12; in assay [9] it was 0.125; in [10], 0.5. Besides, the z-score in assay [4] is 0.615 (inactive).

For `CCOC(=O)C[C@H]1[C@H](OC(=O)Cc2ccc3c(c2)OCO3)[C@@H](NC(=O)c2ccc3ccccc3c2)c2cc(OCCCO)ccc2N1C(=O)c1ccccc1`, the composite z-score is 0.622 in assay [1]; -0.0805 in assay [2]; -0.205 in assay [3]; 0.47 in [5]; 0.213 in assay [6]; 0.188 in assay [7]. Further, the composite z-score in assay [8] was 0.433; in assay [9], 0.295; in assay [10], 0.405. Besides, the z-score in assay [4] was -0.547 (inactive).

On to `O=C1c2ccccc2[C@@]2(Cc3ccccc3N(CC(F)(F)F)C2=O)[C@H](c2ccc(CO)cc2)N1Cc1ccccc1Cl`, for which the composite z-score is 0.0888 in [1]; -0.237 in assay [2]; -0.524 in [3]; 0.466 in assay [5]; 0.612 in assay [6]; 0.509 in assay [7]. The composite z-score was 0.725 in assay [8], 0.558 in assay [9] and 0.531 in [10]. Further, in assay [4], the z-score is -0.311 (inactive).

As for `C=CCNC(=O)[C@H]1[C@@H]2C(=O)O[C@@H](c3ccccc3)[C@@H](c3ccccc3)N2[C@@H](c2ccccc2OCCO)[C@]12C(=O)Nc1ccc(C#CC3=CCCCC3)cc12`, the composite z-score in assay [1] was 1.28; in assay [2], -0.22; in [3], 0.317; in [5], 1.27; in assay [6] it was 1.3; in assay [7], 0.48. Also, the results for the composite z-score in assay [8], in assay [9] and in assay [10] were 1.24, 0.646 and 1.17, respectively. Further, in assay [4], the z-score is -2.23 (inactive).

In the case of `COC(=O)[C@@]1(Cc2ccc(F)cc2)[C@H]2c3cc(C(=O)N(C)C)n(Cc4nc5ccccc5[nH]4)c3C[C@H]2CN1C(=O)c1ccccc1`, the composite z-score in [1] was 1.62; in [2] it was 0.69; in assay [3], 0.969; in assay [5], 0.63; in [6], -0.136; in assay [7], 0.314. Moreover, the composite z-score in assay [8] is 0.296; in assay [9], -0.419; in [10] it was 0.538. The z-score in assay [4] is -1.62 (inactive).

With `COC(=O)[C@@]1(Cc2ccc(OC)cc2)[C@H]2c3cc(C(=O)N(C)C)n(Cc4cccc5ccccc45)c3C[C@H]2CN1C(=O)c1ccccc1`, the composite z-score amounted to 0.971 in [1]; 1.8 in assay [2]; 0.771 in [3]; 1.04 in assay [5]; 0.329 in assay [6]; 0.671 in [7]. In addition, the composite z-score in assay [8] was determined as 0.553; in assay [9] it was 0.208; in assay [10], 0.537. For the same compound, in assay [4], the z-score was -3.61 (inactive).

Consider `O=C1C2C=CC(C(O)C(c3ccccc3)c3ccccc3)N(n3cnnc3)C2C(=O)N1Cc1ccccc1` (stereo not given), for which the composite z-score in assay [1] is 0.55; in [2], -0.0184; in assay [3] it was 0.571; in assay [5], 1.25; in assay [6], 1.07; in [7] it was -1.18. Moreover, the composite z-score in assay [8] turned out to be 0.439; in [9], 1.24; in assay [10], 0.581. Moreover, the z-score in [4] is 0.00252 (inactive).

With `C=CCN1C(=O)[C@]2(O[C@H](CCO)[C@@H]([Si](C)(C)c3ccc(OC)cc3)[C@@H]2C)c2cc(N3C(=O)c4cccc5cccc3c45)ccc21`, the composite z-score in assay [1] is 1.18; in assay [2], 0.0458; in assay [3], 0.151; in assay [5], 0.446; in [6], 0.398; in [7], -0.0841. In addition, the composite z-score is 0.286 in [8], -0.255 in [9] and 0.552 in assay [10]. In [4], the z-score is -2.45 (inactive).

In the case of `COc1ccc(C(O)C2C=CC3C(=O)NC(=O)C3N2Nc2ccccn2)cc1` (stereo not given), the composite z-score in [1] is 0.948; in assay [2], 0.422; in assay [3], 0.267; in [5], 0.257; in [6], -0.0877; in assay [7], 0.686. In addition, the composite z-score turned out to be 0.304 in assay [8], 0.645 in assay [9] and 0.371 in assay [10]. Moreover, in [4], the z-score was 0.706 (inactive).

`O=C1[C@H]2C=C(Br)[C@H](C[C@@H]2OCCCCO)[C@@]12CO2`: the composite z-score in [1] was 1.02; in assay [2] it was -0.257; in assay [3] it was -0.504; in [5], 0.177; in assay [6] it was 0.0613; in [7], 0.224. For the same compound, the composite z-score in [8] is -0.0883; in assay [9] it was 0.438; in [10], 0.646. The z-score in [4] was -0.238 (inactive).

As to `O=C1O[C@@H](c2ccccc2)[C@@H](c2ccccc2)N2[C@@H](c3ccccc3OCCO)[C@]3(C(=O)Nc4ccc(C#CC5=CCCCC5)cc43)[C@@H](C(=O)Nc3nc4ccccc4s3)[C@H]12`, the composite z-score in assay [1] was 1.5; in assay [2] it was 0.0826; in [3], -0.0401; in assay [5] it was 1.32; in [6], 1.29; in assay [7] it was 0.463. In addition, the composite z-score in assay [8] is 1.23; in assay [9], 0.619; in assay [10], 0.137. The z-score in [4] is -0.459 (inactive).

Regarding `COc1ccc(C(O)C2C=CC3C(=O)N(C)C(=O)C3N2N2CCCCC2)c2ccccc12` (stereo not given), the composite z-score in assay [1] was determined as 1.17; in assay [2] it was 0.65; in [3], 0.947; in assay [5], 0.956; in [6], 1.29; in assay [7] it was 0.344. In addition, the composite z-score in [8] was 1.24; in assay [9], -0.312; in assay [10], 0.91. Further, the z-score in [4] is 1.28 (inactive).
